Compound activity deposited in PubChem by several laboratories.
Compounds with a hit are over-represented: about 1.6% of the library has one in this group of screens.
F-actin modifier = modifiers of F-actin cytoskeleton organization, primary screen, imaging, HUVEC, phalloidin staining, high-content imaging. AID 836, 2007. HUVEC TNFa F-actin phalloidin imaging. inhibition, % at 2 µM. hit rate 0.18% among 91,000;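 active means inhibition above the batch mean plus 3 SD and confirmed as a hit by visual image inspection, cut at about 30% in these data, passing the limit was not always enough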
TNFa cytotox = cytotoxicity in TNFa-stimulated HUVEC, primary screen, cytotoxicity control for VCAM1 expression modulator project, imaging, Hoechst nuclei count | cell count reduction, % at 2 µM | AID 848, 2007 | hit rate 0.17% among 93,000 | HUVEC TNFalpha-stimulated, Hoechst cell count;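 active means cell count reduction exceeding the screen mean by over 5 SD, scaled to untreated wells per plate, cut at about 78% in these data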;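 further: cells counted after 24 h of TNF alpha exposure following the 1 h pretreatment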
Phagocytosis inh = inhibitors of macrophage phagocytosis, primary screen, imaging, J774A.1 cells, IgG beads; J774A.1 macrophage IgG-bead phagocytosis; inhibition, % at 5 µM; hit rate 0.07% among 110,000;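 active means inhibition above the mean of the plate negative controls plus 5 SD, cut at about 13% in these data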;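 further: phagocytic index as fraction of beads internalized from green versus red external bead signal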
VCAM1 TNFa inh = inhibitors of TNFa-induced VCAM1 expression, primary screen, imaging, HUVEC, TNFa stimulus, immunofluorescence; hit rate 0.48% among 95,000; HUVEC TNFa-induced VCAM-1 immunofluorescence, high-content imaging; AID 802, 2007; inhibition, % at 2 µM;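 active means inhibition above the batch mean plus 3 SD, with images confirmed as a hit by eye, cut at about 37% in these data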
E-sel TNF inh = E-selectin induction blockers in HUVEC – imaging, immunofluorescence, high content, primary screen | HUVEC TNFa-induced E-selectin immunofluorescence | inhibition, % at 2 µM | hit rate 0.71% among 120,000 | AID 1246, 2008;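 active means inhibition above the batch mean plus 3 SD, and confirmed as a hit on visual image review, cut at about 43% in these data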
INS promoter inh = inhibitors of insulin promoter-driven GFP, primary screen, imaging, TRM-6 cells (human fetal islet line), eGFP reporter, cell count. AID 1273, 2008. hit rate 0.9% among 130,000. reporter expression induced with tamoxifen. inhibition, % at 2 µM;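 active means inhibition above the mean plus 3 SD, with well images judged a real hit on visual review, cut at about 60% in these data, passing the limit was not always enough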
Large screens that a line does not name were inactive.

Cc1nc2cc(C(F)(F)F)ccc2n1C	INS promoter inh 75 (no result: F-actin modifier, TNFa cytotox, Phagocytosis inh, VCAM1 TNFa inh, E-sel TNF inh)
Cc1cc(/C=N/NC(=O)C(=O)NCc2ccccn2)c(C)n1-c1ccccc1	none (no result: F-actin modifier, TNFa cytotox, Phagocytosis inh, VCAM1 TNFa inh, E-sel TNF inh)
C=CCNC(=O)C1CC(=O)N(c2ccc(OCC(=O)Nc3cccc(OC)c3)cc2)C1 (centres undefined)	F-actin modifier 52
COc1cc(/C=C(\C#N)C(=O)Nc2cccnc2)ccc1OC(C)C	none (no result: F-actin modifier, TNFa cytotox, VCAM1 TNFa inh, INS promoter inh)
C/C(=N\Nc1cccc2cccnc12)c1ccccc1O	E-sel TNF inh 72 (no result: F-actin modifier, TNFa cytotox, Phagocytosis inh, VCAM1 TNFa inh, INS promoter inh)
COc1ccc(CCNC(=O)c2nnc(Cc3ccc(Cl)cc3)o2)cc1OC	none (no result: E-sel TNF inh, INS promoter inh)
CCCCCCc1nc2ccccc2c(=O)n1NC(=O)c1c(O)c2cccc3c2n(c1=O)CCC3	none
COc1ccc(NC(=O)N(CCCN2CCOCC2)Cc2cccnc2)c(OC)c1	E-sel TNF inh 61 (no result: Phagocytosis inh, INS promoter inh)
CCOCCc1nnc(NC(=O)Cc2c(F)cccc2Cl)s1	none (no result: F-actin modifier, TNFa cytotox, Phagocytosis inh, VCAM1 TNFa inh)
CC(=O)Nc1c(C(=O)c2ccccc2)oc2ccccc12	INS promoter inh 71.4 (no result: E-sel TNF inh)
O=C(NCc1cccnc1)Nc1cccc(NC(=O)NCc2cccnc2)c1	Phagocytosis inh 90 (no result: F-actin modifier, TNFa cytotox, VCAM1 TNFa inh, INS promoter inh)
O=C(NC(=O)c1cccc(OC(F)(F)C(F)F)c1)OC1CCS(=O)(=O)C1 (centres undefined)	E-sel TNF inh 54.0 (no result: F-actin modifier, TNFa cytotox, VCAM1 TNFa inh)
CCOc1ccc(C)cc1-n1nc2ccccc2n1	E-sel TNF inh 51.2
Cc1ccc(NC(=O)c2c3c(nc4ccccc24)CCC3)cc1S(=O)(=O)N(C)C	none (no result: F-actin modifier, TNFa cytotox, Phagocytosis inh, VCAM1 TNFa inh)
N/C(=N\c1nc(CSc2ccc(Cl)cc2)cc(=O)[nH]1)Nc1cccc2ccccc12	E-sel TNF inh 70
Cc1ccc(NC(=O)NC(=O)CSc2nnc(-c3ccc(Cl)cc3Cl)n2N)c(C)c1	none (no result: F-actin modifier, TNFa cytotox, VCAM1 TNFa inh, INS promoter inh)
O=C(Nc1ccc(S(=O)(=O)NC2=NCCCCC2)cc1)c1ccc(=O)[nH]c1	none (no result: F-actin modifier, TNFa cytotox, Phagocytosis inh, VCAM1 TNFa inh)
COc1cccc(/C=C/C(=O)OCC(=O)Nc2ccc(N3CCOCC3)cc2)c1OC	none (no result: F-actin modifier, TNFa cytotox, Phagocytosis inh, VCAM1 TNFa inh)
O=C(O)COCC(=O)Nc1ccc(-n2cnnn2)cc1	none (no result: F-actin modifier, TNFa cytotox, Phagocytosis inh, VCAM1 TNFa inh, E-sel TNF inh)
O=C(Cc1ccccc1)Nc1cc(C(=O)c2ccccc2)ccc1N1CCOCC1	none
COc1ccc(NC(=O)CN(C)CC(=O)Nc2ccccc2SC)cc1	E-sel TNF inh 70 (no result: F-actin modifier, TNFa cytotox, VCAM1 TNFa inh, INS promoter inh)
Cc1ccc(C(=O)CSc2nnc(C)s2)cc1	none (no result: F-actin modifier, TNFa cytotox, VCAM1 TNFa inh)
Cc1ccc(-c2nc(CSCC(=O)Nc3cc(C)on3)c(C)o2)cc1	TNFa cytotox 89 (no result: E-sel TNF inh, INS promoter inh)
Cc1ccc(-n2nc(C)c3cc(C(=O)O)sc32)cc1	none
C=CCn1c(COc2ccccc2)nnc1SCC(=O)O	E-sel TNF inh 62 (no result: INS promoter inh)
COc1cc2c(O)c3c(c(-c4ccc5c(c4)OCO5)c2cc1OC)C(=O)OC3	VCAM1 TNFa inh 91 (no result: Phagocytosis inh, E-sel TNF inh)
CSc1nc(=O)n2cc(C)ccc2n1	E-sel TNF inh 64 (no result: F-actin modifier, TNFa cytotox, Phagocytosis inh, VCAM1 TNFa inh)
Cc1nn(-c2ccccc2)c2sc(C(=O)O)cc12	E-sel TNF inh 97 (no result: F-actin modifier, TNFa cytotox, VCAM1 TNFa inh)
Cc1nnc(SCC(=O)N2CC(=O)Nc3ccccc32)n1C	E-sel TNF inh 64
C#CCSc1nc2ccccc2n1C(=O)c1ccc(S(=O)(=O)N2CCCCC2)cc1	INS promoter inh 76 (no result: F-actin modifier, TNFa cytotox, VCAM1 TNFa inh, E-sel TNF inh)
O=C(Nc1ccc2oc(-c3cccnc3)nc2c1)c1ccc([N+](=O)[O-])o1	E-sel TNF inh 97 (no result: F-actin modifier, TNFa cytotox, Phagocytosis inh, VCAM1 TNFa inh, INS promoter inh)
COc1ccc(-c2nc3ncccn3c2Nc2ccc3c(c2)OCCO3)cc1	INS promoter inh 69.0
Cc1ccc(-n2c(C)cc(/C=C3\NC(=O)NC3=O)c2C)c(C)c1	none (no result: F-actin modifier, TNFa cytotox, VCAM1 TNFa inh)
CC(=O)c1cccc(NC(=O)NCc2cccnc2)c1	F-actin modifier 50, E-sel TNF inh 100
CCS(=O)(=O)c1ccc2oc(Nc3ccc(C(C)C)cc3)nc2c1	E-sel TNF inh 64 (no result: F-actin modifier)
Cc1ccc(-c2nc3ncccn3c2Nc2ccc3c(c2)OCCO3)cc1	none (no result: F-actin modifier)
O=C(N/C(=C\c1ccccc1)C(=O)N1CCN(CCO)CC1)c1ccccc1	none (no result: F-actin modifier, TNFa cytotox, VCAM1 TNFa inh, E-sel TNF inh, INS promoter inh)
COc1ccc(-c2cc(C(=O)Nc3cc(C)n(Cc4ccc(Cl)cc4)n3)no2)cc1OC	VCAM1 TNFa inh 51.5 (no result: E-sel TNF inh)
COc1cccc(N=Cc2c[nH][nH]c2=O)c1	none
COc1ccc(C(=O)CSc2nnc(COc3ccc(C#N)cc3)n2-c2ccccc2)cc1	none (no result: E-sel TNF inh, INS promoter inh)
Nn1c(=O)[nH]c2ccccc2c1=O	none (no result: F-actin modifier, TNFa cytotox, Phagocytosis inh, VCAM1 TNFa inh)
O=C1CC(N(Cc2ccc3c(c2)OCO3)C(=O)Nc2ccc(F)cc2)C(=O)N1c1ccccc1 (centres undefined)	none
CC(C)CCn1c(Sc2nc3ccccc3o2)nc2c1c(=O)[nH]c(=O)n2C	none (no result: F-actin modifier, TNFa cytotox, VCAM1 TNFa inh)
CCN(CC)C(=O)CN1CCC(n2c(C)nc3cc(C(F)(F)F)ccc32)CC1	none
O=C1NC(CCc2ccccc2)C(=O)N1CCOc1cccc(Br)c1 (centres undefined)	none (no result: F-actin modifier, TNFa cytotox, Phagocytosis inh, VCAM1 TNFa inh, E-sel TNF inh)
Cc1ccc(OCC(=O)Nc2ccc(C)c(S(=O)(=O)N3CCCCC3)c2)c([N+](=O)[O-])n1	none (no result: F-actin modifier, TNFa cytotox, VCAM1 TNFa inh, E-sel TNF inh, INS promoter inh)
COc1ccc(NC(=O)N(Cc2ccc3c(c2)OCO3)C2CC(=O)N(c3ccc(OC)cc3)C2=O)cc1 (centres undefined)	F-actin modifier 31.8
O=C(CCn1nnc2ccccc21)Nc1nnc(Cc2ccc(F)cc2)s1	E-sel TNF inh 47 (no result: F-actin modifier, TNFa cytotox, VCAM1 TNFa inh)
Cn1nc(C(=O)NCC2CCCO2)c2ccccc2c1=O (centres undefined)	TNFa cytotox 84.3, VCAM1 TNFa inh 95.0 (no result: INS promoter inh)
Cc1ccc(C(=O)NCCc2ccc(S(N)(=O)=O)cc2)cc1[N+](=O)[O-]	none (no result: F-actin modifier, TNFa cytotox, Phagocytosis inh, VCAM1 TNFa inh)
O=C(CN(c1ccccc1)S(=O)(=O)c1ccc(F)cc1)NC1CCS(=O)(=O)C1 (centres undefined)	none (no result: F-actin modifier, TNFa cytotox, Phagocytosis inh, VCAM1 TNFa inh)
CCCn1cc(NC(=O)c2cc(-c3ccccc3)on2)cn1	none (no result: F-actin modifier)
Cc1ccccc1Cn1ccc(NC(=O)c2nn(C)cc2[N+](=O)[O-])n1	INS promoter inh 84.6 (no result: F-actin modifier, TNFa cytotox, VCAM1 TNFa inh, E-sel TNF inh)
Cc1ccc(CN2CCN(c3ccccn3)CC2)s1	INS promoter inh 72.2
